# A selection: hits, their analogues and other compounds. The true share with any hit is near 15%.
# RORgamma inh = inhibitors of mouse ROR gamma transcriptional activity; Drosophila S2 Gal4-RORgamma UAS-luciferase reporter, 20 h; AID 2551; Potency, µM (highest dose often 53.6 µM), hits mostly inhibitors; P51450; 310,000 tested, 5.4% active; also: nearly all actives have a fitted effect of over 60% in size
# Target sequence (P51450 whole entry, looked up, the tested form may be a part): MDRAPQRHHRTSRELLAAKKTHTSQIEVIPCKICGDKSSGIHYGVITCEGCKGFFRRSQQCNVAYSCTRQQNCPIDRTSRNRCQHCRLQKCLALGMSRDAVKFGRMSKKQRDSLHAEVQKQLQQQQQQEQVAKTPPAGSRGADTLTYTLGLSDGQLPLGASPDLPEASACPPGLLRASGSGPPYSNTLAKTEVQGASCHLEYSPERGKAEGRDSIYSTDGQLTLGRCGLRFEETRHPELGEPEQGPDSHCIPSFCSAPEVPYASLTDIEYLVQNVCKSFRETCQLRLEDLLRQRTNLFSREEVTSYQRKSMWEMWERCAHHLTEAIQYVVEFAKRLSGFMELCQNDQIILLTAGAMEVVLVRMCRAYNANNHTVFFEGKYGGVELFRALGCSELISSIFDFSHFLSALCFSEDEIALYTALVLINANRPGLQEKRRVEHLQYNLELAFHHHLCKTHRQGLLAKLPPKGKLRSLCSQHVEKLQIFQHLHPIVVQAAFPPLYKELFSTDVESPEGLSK
#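 Using a luciferase readout, inhibitors were identified by reduced reporter activity in Drosophila cells coexpressing a copper-inducible Gal4–ROR gamma fusion and UAS-driven Photinus luciferase, incubated 20 hr after 700 uM copper sulfate.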
# ELG1 DNA repair = ELG1-dependent DNA repair inhibition; 330,000 tested, 2.3% active; HEK293T ELG1-luciferase reporter, luminescence, 16 h; DNA damage induced by 5-fluorouridine; Potency, µM (highest dose often 46.1 µM), usual class: inhibitors; AID 504467; also: nearly all actives have a fitted effect of over 55% in size
#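 DMSO vehicle served as the neutral condition. Each well held 2,000 cells given 5-fluorouridine plus compound; after 16 hr at 37 °C/5% CO2, ONE-Glo was added and luciferase measured 30 min later.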
# VP16 counter = Gal4-VP16 reporter inhibition counter-screen. Drosophila S2 Gal4-VP16 UAS-luciferase, luminescence, 20 h. AID 2546. Potency, µM (highest dose often 53.6 µM), usual class: inhibitors. 310,000 tested, 3.5% active;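 also: Gal4-VP16 expression switched on by copper sulfate through the metallothionein promoter; nearly all actives have a fitted effect of over 50% in size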
# DT40 TDP1 no CPT = qHTS for Inhibitors of human tyrosyl-DNA phosphodiesterase 1 (TDP1): qHTS in cells in absence of CPT. DT40 Tdp1-/- hTDP1 cells, no CPT, ATP luminescence, 48 h. Potency, µM (doses to about 46.2 µM), usual class: inhibitors. 420,000 tested, 15% active. AID 686978, 2013; also: nearly all actives have a fitted effect of over 55% in size
#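 Cells were dispensed at 400 per well, compounds added by pin tool, plates incubated ≥48 hr at 37 °C, then CellTiter-Glo added for 30 min at room temperature before luminescence reading. Line: DT40 Tdp1-/- complemented with hTDP1; camptothecin omitted.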
# ALOX12 inh = blocks human arachidonate 12S-lipoxygenase. P18054. purified 12hLO, xylenol orange hydroperoxide absorbance. Potency, µM (series often up to 108 µM), hits mostly inhibitors. 580,000 tested, 1.1% active. AID 1671190
#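 Purified human 12hLO at 150 nM in 25 mM Hepes, 0.01% Triton X-100, pH 7.0, preincubated 15 min at room temperature with compound. Reaction started with 40 uM arachidonic acid, 30 min at room temperature. Hydroperoxide measured by Fe-xylenol orange, 573/405 nm absorbance ratio.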
# DT40 TDP1 CPT = DT40-hTDP1 cell growth loss with CPT. chicken DT40 Tdp1-/-;hTDP1 cells + 20 nM CPT, ATP luminescence, 48 h. Potency, µM (highest dose often 46.2 µM), hits mostly inhibitors. 420,000 tested, 12% active. AID 686979; also: nearly all actives have a fitted effect of over 55% in size
#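 Cell growth measured by CellTiter-Glo luminescence after a minimum 48 h, 37 C compound exposure with 20 nM CPT in Tdp1-knockout DT40 cells stably expressing hTDP1, seeded 400/well; qHTS titration format.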
# A number is an active result; i = inactive; ? = inconclusive; nt = no result given; ! = not active in a repeat; [ ] = another dose, or the depositor's remark. Calls follow the shape of the dose curve; as a rule, active = well fitted curve in the direction sought with a large enough effect; inconclusive = small, poorly fitted or top-dose-only effect, or another doubt; inactive = no such curve, though single readings can be large; an effect the other way counts as inactive or inconclusive.
SMILES,RORgamma inh,ELG1 DNA repair,VP16 counter,DT40 TDP1 no CPT,ALOX12 inh,DT40 TDP1 CPT
N#C/C(=C\c1c(Oc2ccc(Cl)cc2)nc2ccccn2c1=O)C(=O)NC1CCS(=O)(=O)C1 (configuration not stated),i,i,i,?,i,i
Cc1ccccc1C(=O)N(Cc1nc2ccccc2c(=O)[nH]1)C1CCCC1,?,?,i,?,i,?
Nc1nn2c(C(F)(F)F)cc(=O)[nH]c2c1N=Nc1cccc(F)c1,10µM,i,i,i,nt,i
CCCCn1c(=O)[nH]c(=O)c2c1nc(COC(=O)C=C(C)C)n2CC,nt,nt,nt,nt,i,nt
Cc1ncsc1C(=O)N1CCCC(C(=O)c2ccc3ccccc3c2)C1 (configuration not stated),i,i,i,20.6µM,i,23.1µM
COCC1CN(C)CC12CCN(S(=O)(=O)c1ccc(C#N)cc1)CC2 (configuration not stated),nt,nt,nt,nt,i,nt
Cc1cc2ccccc2n2c(SCC(=O)N3CCc4ccccc4C3)nnc12,?,?,18µM,?,?,?
COc1cccc(OC)c1C(=O)OCCCOC(=O)c1c(OC)cccc1OC,i,20.6µM,i,i,i,i
C/C=C(\C)C(=O)NCCN1C2=NC[C@H](C(C)C)N2C[C@H]1Cc1ccc(O)cc1,i,i,i,i,i,i
Cc1ccn2c(NC3CCCC3)c(-c3ccncc3)nc2c1,i,i,i,?,i,?
CNC(=O)c1ccc(NC(=O)CC23CC4CC(CC(C4)C2)C3)cc1,i,9.2µM,i,?,i,i
CC1(C)CC(=O)C2=C(C1)OC(N)=C(C#N)C2c1cn(-c2ccccc2)nc1-c1ccc(F)cc1 (configuration not stated),?,?,?,?,?,15µM
CCOC(=O)C1=C(CC)Nc2ccccc2N=C1NC(=O)c1ccc(S(=O)(=O)N(C)C)cc1,i,?,i,5.8µM,i,7.3µM
O=C1NC(=NC2CCCCC2)C2(CCCN([S+](=O)([O-])c3cccc(C(F)(F)F)c3)C2)N1c1cccnc1 (configuration not stated),nt,nt,nt,nt,i,nt
N#CCC(=O)N/N=C/c1c(-c2ccccc2)n(-c2ccccc2)c2ccccc12,i,?,i,21µM,i,?
O=C(Cc1ccccc1)NCCSCc1ccccc1,i,?,i,i,i,i
COc1ccc(NC(=O)CCc2nc3cccnc3n2Cc2cccs2)c(OC)c1,nt,nt,nt,?,i,?
COc1ccc(C2Oc3ccccc3C3=C2C(c2cccs2)n2ncnc2N3)cc1 (configuration not stated),?,?,2.51µM,23.1µM,?,20.6µM
CC(Sc1nc2cc(S(=O)(=O)N3CCCCC3)ccc2o1)C(=O)Nc1ccc(F)cc1 (configuration not stated),nt,nt,nt,nt,i,nt
CCOC(=O)/C=C1\CC(C(=O)OCC)Oc2c(OC)cccc21 (configuration not stated),i,i,i,23µM!,?,?
COc1ccc(Nc2nnc(-c3ccc(N4CCOCC4)c([N+](=O)[O-])c3)c3ccccc23)cc1,i,i,i,23.1µM,i,23.1µM
COc1ccc(Cc2nc3nccc(-c4cc(OC)c(OC)c(OC)c4)n3n2)cc1,nt,nt,nt,nt,i,nt
COc1ccc(NC(=O)N2CCc3c(C(=O)NCCN4CCCCCC4)cccc32)cc1,nt,nt,nt,nt,i,nt
COc1c2ccccc2nc2ccccc12,?,i,?,?,?,?
Cc1ncc(CO)c(CNc2ccc(Oc3ccccc3)cc2)c1O,i,?,?,6.5µM,i,13µM
SMILES,RORgamma inh,ELG1 DNA repair,VP16 counter,DT40 TDP1 no CPT,ALOX12 inh,DT40 TDP1 CPT
O=C1/C(=C\c2ccco2)SC(=S)N1c1ccccc1,i,?,i,?,?,i
O=C(COC(=O)c1ccc(CO)cc1)Nc1ccc2ccccc2c1,nt,i,nt,i,?,i
CC(CNC(=O)c1ccc2nccnc2c1)c1ccccc1 (configuration not stated),nt,nt,nt,nt,i,nt
O=C(/C=C/c1cccc(Br)c1)N1CCN(c2cccc(C(F)(F)F)c2)CC1,i,i,i,i,?,i
Cc1nc2c(OCCC3CCCCC3)cccn2c1N(C)C(=O)CCC1CCCC1,nt,nt,nt,16µM,?,?
CCOc1ccc(CNC(=O)C2CCCN(S(=O)(=O)N(C)c3ccc(F)cc3)C2)cc1OC (configuration not stated),nt,nt,nt,13µM,?,15µM
CC(=O)Nc1cccc(-c2ccnc3c2CC(C(=O)Nc2ccc(F)c(Cl)c2)O3)c1 (configuration not stated),nt,nt,nt,18.4µM,?,18.4µM
Cn1c(-c2ccccc2)c(Sc2ccccc2)c2cc(-c3ccc4cc[nH]c4c3)ccc21,nt,nt,nt,23.1µM,i,?
CCCc1ccc(S(=O)(=O)NCCc2ccncc2)cc1,i,?,i,?,i,13µM
S=C(NCCSc1ccc(Cl)cc1)Nc1cccc(Cl)c1,nt,nt,nt,nt,35µM,nt
COc1ccc(Br)cc1/C=C/C(=O)Nc1ccc(C)cc1,i,20.6µM,i,16.4µM,i,16.4µM
O=S(Cc1cccc(C(F)(F)F)c1)Cc1ccc(F)cc1Cl (configuration not stated),nt,nt,nt,nt,i,nt
CCc1nc(Nc2cc(OC)ccc2OC)c2oc3ccccc3c2n1,i,i,i,?,?,?
COc1cc(C2C(=O)N(C3CCCCCC3)CC(=O)N2CCc2ccccc2)ccc1OC(C)C (configuration not stated),nt,nt,nt,13µM,i,16µM
N#Cc1cccc2c1-c1ccccc1/C2=N/NC(N)=O,i,i,i,?,nt,?
COc1ccc(NC(=O)C2=NN(c3ccccc3)C(=O)CC2)cn1,nt,i,nt,i,i,?
C=CCn1c(=S)[nH]c2sc3c(c2c1=O)CCCC3,0.4µM,?,0.71µM,i,?,i
CC/C=C(/C)C(=O)NCc1ccc(C(=O)NC(C)CC)cc1 (configuration not stated),nt,nt,nt,nt,i,nt
CCN1CNC(=S)N(c2ccccc2C)C1,i,i,i,i,?,i
Cc1c(C(=O)NC(c2ccc(Cl)cc2)c2nccn2C)oc2ccccc12 (configuration not stated),nt,nt,nt,nt,i,nt
O=C(CSc1nc(-c2ccccc2)nc2cc(=O)[nH]n12)Nc1ccccc1F,nt,nt,nt,nt,i,nt
COc1ccc(NC(=O)C2Cc3c(-c4cccc(C(C)=O)c4)ccnc3O2)cn1 (configuration not stated),nt,nt,nt,2.91µM,i,2.59µM
CCc1nnc(N/N=C/c2ccc(-c3ccc([N+](=O)[O-])cc3)o2)n1N,3.5µM,i,?,i,?,i
CC(C)C(=O)N1CCN(c2ccccc2NC(=S)NC(=O)c2ccco2)CC1,nt,nt,nt,?,i,16.4µM
COc1cccc(-c2nnc3n2N=C(c2ccc(OC)cc2OC)CS3)c1,?,nt,7.9µM,nt,nt,nt
CN(C)CCCN(C(=O)CCc1ccccc1)c1nc2c(F)cccc2s1,i,i,i,?,i,?
